Test results published in publication PMC11006913.
Residue numbers refer to the chain shown, from its start.

Key:
Experiment in all cases: PBM; 200 nM protein, PBS
Conditions in all cases: dsDNA, one strand shown
SIX6 [1] = molecular target: T1, SIX6 (Homo sapiens, UniProt O95475 114-200, L167I)
T1 sequence: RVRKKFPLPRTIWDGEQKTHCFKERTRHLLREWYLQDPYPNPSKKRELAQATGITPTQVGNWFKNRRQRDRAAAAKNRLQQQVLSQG

SIX6 [2] = molecular target: T2, SIX6 (Homo sapiens, UniProt O95475 114-200, L143V)
T2 sequence: T1 sequence with L30V, I54L

SIX6 [3] = molecular target: T3, SIX6 (Homo sapiens, UniProt O95475 114-200, H141N)
T3 sequence: T1 sequence with H28N, I54L

SIX6 [4] = molecular target: T4, SIX6 (Homo sapiens, UniProt O95475 114-200, T165P)
T4 sequence: T1 sequence with T52P, I54L

SIX6 [5] = molecular target: T5, SIX6 (Homo sapiens, UniProt O95475 114-200, L167M)
T5 sequence: T1 sequence with I54M

SIX6 [6] = molecular target: T6, SIX6 (Homo sapiens, UniProt O95475 114-200, L143M)
T6 sequence: T1 sequence with L30M, I54L

SIX6 [7] = molecular target: T7, SIX6 (Homo sapiens, UniProt O95475 114-200, L143I)
T7 sequence: T1 sequence with L30I, I54L

SIX6 [8] = molecular target: T8, SIX6 (Homo sapiens, UniProt O95475 114-200, T165G)
T8 sequence: T1 sequence with T52G, I54L

SIX6 [9] = molecular target: T9, SIX6 (Homo sapiens, UniProt O95475 114-200, T139Q)
T9 sequence: T1 sequence with T26Q, I54L

SIX6 [10] = molecular target: T10, SIX6 (Homo sapiens, UniProt O95475 114-200, T165A)
T10 sequence: T1 sequence with T52A, I54L

SIX6 [11] = molecular target: T11, SIX6 (Homo sapiens, UniProt O95475 114-200, L167V)
T11 sequence: T1 sequence with I54V

SIX6 [12] = molecular target: T12, SIX6 (Homo sapiens, UniProt O95475 114-200)
T12 sequence: T1 sequence with I54L

SIX6 [13] = molecular target: T13, SIX6 (Homo sapiens, UniProt O95475 114-200, T165I)
T13 sequence: T1 sequence with T52I, I54L

Row | Sequence | binding signal (SIX6 [1]) | binding signal (SIX6 [2]) | binding signal (SIX6 [3]) | binding signal (SIX6 [4]) | binding signal (SIX6 [5]) | binding signal (SIX6 [6]) | binding signal (SIX6 [7]) | binding signal (SIX6 [8]) | binding signal (SIX6 [9]) | binding signal (SIX6 [10]) | binding signal (SIX6 [11]) | binding signal (SIX6 [12]) | binding signal (SIX6 [13])
1 | CAGGCCCG | 8.93 upbm affinity estimate (log intensity, higher = more binding, comparable within an allelic series) | 8.77 upbm affinity estimate (log intensity, higher = more binding, comparable within an allelic series) | 8.88 upbm affinity estimate (log intensity, higher = more binding, comparable within an allelic series) | 8.76 upbm affinity estimate (log intensity, higher = more binding, comparable within an allelic series) | 8.82 upbm affinity estimate (log intensity, higher = more binding, comparable within an allelic series) | 8.79 upbm affinity estimate (log intensity, higher = more binding, comparable within an allelic series) | 8.85 upbm affinity estimate (log intensity, higher = more binding, comparable within an allelic series) | 8.97 upbm affinity estimate (log intensity, higher = more binding, comparable within an allelic series) | 9.09 upbm affinity estimate (log intensity, higher = more binding, comparable within an allelic series) | 8.92 upbm affinity estimate (log intensity, higher = more binding, comparable within an allelic series) | 8.87 upbm affinity estimate (log intensity, higher = more binding, comparable within an allelic series) | 8.81 upbm affinity estimate (log intensity, higher = more binding, comparable within an allelic series) | 8.93 upbm affinity estimate (log intensity, higher = more binding, comparable within an allelic series)
2 | CGGGCCCC | 8.63 upbm affinity estimate (log intensity, higher = more binding, comparable within an allelic series) | 8.6 upbm affinity estimate (log intensity, higher = more binding, comparable within an allelic series) | 8.71 upbm affinity estimate (log intensity, higher = more binding, comparable within an allelic series) | 8.8 upbm affinity estimate (log intensity, higher = more binding, comparable within an allelic series) | 8.68 upbm affinity estimate (log intensity, higher = more binding, comparable within an allelic series) | 8.6 upbm affinity estimate (log intensity, higher = more binding, comparable within an allelic series) | 8.75 upbm affinity estimate (log intensity, higher = more binding, comparable within an allelic series) | 8.71 upbm affinity estimate (log intensity, higher = more binding, comparable within an allelic series) | 8.68 upbm affinity estimate (log intensity, higher = more binding, comparable within an allelic series) | 8.73 upbm affinity estimate (log intensity, higher = more binding, comparable within an allelic series) | 8.59 upbm affinity estimate (log intensity, higher = more binding, comparable within an allelic series) | 8.64 upbm affinity estimate (log intensity, higher = more binding, comparable within an allelic series) | 8.66 upbm affinity estimate (log intensity, higher = more binding, comparable within an allelic series)
3 | CGGCCACC | 8.7 upbm affinity estimate (log intensity, higher = more binding, comparable within an allelic series) | 8.6 upbm affinity estimate (log intensity, higher = more binding, comparable within an allelic series) | 8.63 upbm affinity estimate (log intensity, higher = more binding, comparable within an allelic series) | 8.71 upbm affinity estimate (log intensity, higher = more binding, comparable within an allelic series) | 8.67 upbm affinity estimate (log intensity, higher = more binding, comparable within an allelic series) | 8.54 upbm affinity estimate (log intensity, higher = more binding, comparable within an allelic series) | 8.75 upbm affinity estimate (log intensity, higher = more binding, comparable within an allelic series) | 8.72 upbm affinity estimate (log intensity, higher = more binding, comparable within an allelic series) | 8.67 upbm affinity estimate (log intensity, higher = more binding, comparable within an allelic series) | 8.71 upbm affinity estimate (log intensity, higher = more binding, comparable within an allelic series) | 8.66 upbm affinity estimate (log intensity, higher = more binding, comparable within an allelic series) | 8.55 upbm affinity estimate (log intensity, higher = more binding, comparable within an allelic series) | 8.64 upbm affinity estimate (log intensity, higher = more binding, comparable within an allelic series)
4 | CTCCGCCC | 8.91 upbm affinity estimate (log intensity, higher = more binding, comparable within an allelic series) | 8.91 upbm affinity estimate (log intensity, higher = more binding, comparable within an allelic series) | 8.92 upbm affinity estimate (log intensity, higher = more binding, comparable within an allelic series) | 8.95 upbm affinity estimate (log intensity, higher = more binding, comparable within an allelic series) | 8.94 upbm affinity estimate (log intensity, higher = more binding, comparable within an allelic series) | 8.89 upbm affinity estimate (log intensity, higher = more binding, comparable within an allelic series) | 8.86 upbm affinity estimate (log intensity, higher = more binding, comparable within an allelic series) | 8.87 upbm affinity estimate (log intensity, higher = more binding, comparable within an allelic series) | 8.89 upbm affinity estimate (log intensity, higher = more binding, comparable within an allelic series) | 8.96 upbm affinity estimate (log intensity, higher = more binding, comparable within an allelic series) | 8.86 upbm affinity estimate (log intensity, higher = more binding, comparable within an allelic series) | 8.89 upbm affinity estimate (log intensity, higher = more binding, comparable within an allelic series) | 8.95 upbm affinity estimate (log intensity, higher = more binding, comparable within an allelic series)
5 | CCAGACGG | 8.98 upbm affinity estimate (log intensity, higher = more binding, comparable within an allelic series) | 8.84 upbm affinity estimate (log intensity, higher = more binding, comparable within an allelic series) | 8.93 upbm affinity estimate (log intensity, higher = more binding, comparable within an allelic series) | 8.91 upbm affinity estimate (log intensity, higher = more binding, comparable within an allelic series) | 9.05 upbm affinity estimate (log intensity, higher = more binding, comparable within an allelic series) | 9.07 upbm affinity estimate (log intensity, higher = more binding, comparable within an allelic series) | 8.95 upbm affinity estimate (log intensity, higher = more binding, comparable within an allelic series) | 9.01 upbm affinity estimate (log intensity, higher = more binding, comparable within an allelic series) | 9.12 upbm affinity estimate (log intensity, higher = more binding, comparable within an allelic series) | 8.94 upbm affinity estimate (log intensity, higher = more binding, comparable within an allelic series) | 9.01 upbm affinity estimate (log intensity, higher = more binding, comparable within an allelic series) | 9.03 upbm affinity estimate (log intensity, higher = more binding, comparable within an allelic series) | 9.05 upbm affinity estimate (log intensity, higher = more binding, comparable within an allelic series)
6 | GGGGGCAA | 8.96 upbm affinity estimate (log intensity, higher = more binding, comparable within an allelic series) | 9.04 upbm affinity estimate (log intensity, higher = more binding, comparable within an allelic series) | 8.94 upbm affinity estimate (log intensity, higher = more binding, comparable within an allelic series) | 8.98 upbm affinity estimate (log intensity, higher = more binding, comparable within an allelic series) | 9.06 upbm affinity estimate (log intensity, higher = more binding, comparable within an allelic series) | 8.97 upbm affinity estimate (log intensity, higher = more binding, comparable within an allelic series) | 8.96 upbm affinity estimate (log intensity, higher = more binding, comparable within an allelic series) | 8.89 upbm affinity estimate (log intensity, higher = more binding, comparable within an allelic series) | 8.98 upbm affinity estimate (log intensity, higher = more binding, comparable within an allelic series) | 9.04 upbm affinity estimate (log intensity, higher = more binding, comparable within an allelic series) | 8.9 upbm affinity estimate (log intensity, higher = more binding, comparable within an allelic series) | 8.96 upbm affinity estimate (log intensity, higher = more binding, comparable within an allelic series) | 9.01 upbm affinity estimate (log intensity, higher = more binding, comparable within an allelic series)
